Experimental data: PubChem BioAssay AID686978 (National Center for Advancing Translational Sciences (NCATS), 2013)
Screen size: about 420,000 compounds; about 64,000 (15%) were called active. Roughly 27% stayed inconclusive and do not appear here. Calls come from the whole dose curve; as a rule, active = well fitted inhibition curve with a large enough effect; inconclusive = small, poorly fitted or top-dose-only effect; inactive = flat fitted curve, though single readings scatter. A selection follows. Entries that show only a call come without a potency.

test: qHTS for Inhibitors of human tyrosyl-DNA phosphodiesterase 1 (TDP1): qHTS in cells in absence of CPT; conditions: DT40 Tdp1-/- hTDP1 cells, no CPT, ATP luminescence, 48 h; activity change, negative = growth inhibition: at 46.2 µM (top of the series); note: nearly all actives have a fitted effect of over 55% in size
How it was run: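 Cells were dispensed at 400 per well, compounds added by pin tool, plates incubated ≥48 hr at 37 °C, then CellTiter-Glo added for 30 min at room temperature before luminescence reading. Line: DT40 Tdp1-/- complemented with hTDP1; camptothecin omitted.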
Potency is the fitted concentration of half-maximal effect.

Compound	Potency
C[N+](C)(C)CCNC(=O)c1c(O)c2c([nH]c1=O)CCCC2	inactive
CC(Oc1ccc(Cl)cc1)c1ccnn1S(C)(=O)=O (centres undefined)	inactive
COc1ccc(CC(=O)N[C@@H]2c3cc(OC)c(OC)cc3C[C@H]2OCc2ccccc2)cc1	inactive
CSc1ccccc1NC(=O)CCS(=O)(=O)c1nc(-c2cccs2)cc(C(F)(F)F)n1	11.6 µM (active)
CCn1c(CNC(=O)c2cc(OC)c(OC)c(OC)c2)cc2cc(C)ccc21	13 µM (active)
CCOC(=O)C(C)N(c1ccccc1Cl)S(C)(=O)=O (centres undefined)	inactive
CCCn1nc2cc(C(=O)NCc3ccccc3)ccc2c1OCC	inactive
O=S(=O)(NC1CCCC1)c1ccc(-n2cnnn2)cc1	inactive
CC(=O)Nc1ccc(NC(=O)C(C)n2c3ccccc3c3nc(=O)cc(C)n32)cc1 (centres undefined)	inactive
Cn1c(CCC(=O)Nc2ccccc2F)nnc1SCC(=O)Nc1ccccc1Cl	inactive
CCNc1nc(N)nc(Oc2ccc(OCC)nn2)n1	inactive
CN(C)c1ccc(C=Nc2ccc(/C=C/c3ccnc4ccccc34)cc2)cc1	17.8 µM (active)
O=S1(=O)CCN(Cc2ccccc2)CC1	inactive
CSc1ncccc1C(=O)NCC(c1ccco1)N1CCCCC1 (centres undefined)	inactive
Cc1cc(S(=O)(=O)Nc2ccc(C(=O)NCC(c3ccco3)N3CCCC3)cc2)ccc1F (centres undefined)	inactive
c1ccc2cc(C3=NCCN3)ccc2c1	inactive
O=C(CN1CCN(c2ccccn2)CC1)N1CCc2ccccc21	inactive
NS(=O)(=O)c1ccc(CCNC(=O)CNC(=O)Cc2ccccc2)cc1	inactive
CC1(C(=O)NS(=O)(=O)c2ccc(C#N)cc2)CCN1C(=O)c1ccc(C2CCCCC2)cc1 (centres undefined)	inactive
Cc1n[nH]c(=O)c2c1nnn2Cc1ccc(F)cc1	inactive
COc1ccc(C2=NS(=O)(=O)N(C)C(C(=O)NC(C)c3ccccc3)=C2)cc1 (centres undefined)	inactive
COc1ccc(CC(NC(C)=O)C(=O)N2CCN(C(=O)Nc3cccc(Cl)c3)CC2)cc1OC (centres undefined)	inactive

Compound	Potency
CCN(CC(=O)NCc1cccs1)C(=O)c1ccc(OC)c(S(=O)(=O)N2CCOCC2)c1	inactive
COC(C/C=C/C(=O)[C@@H](C)OCc1ccccc1)OC	18.4 µM (active)
CCCCN1C(=O)c2[nH]nc(-c3ccccc3O)c2C1c1cccc(OCc2ccccc2)c1 (centres undefined)	18.4 µM (active)
O=C(Nc1ccc(S(=O)(=O)NCC2CCCO2)cc1)c1ccc(F)cc1 (centres undefined)	16.4 µM (active)
COc1cccc(C(=O)Nc2ccc(N3CCN(C(=O)c4ccco4)CC3)cc2)c1	11.6 µM (active)
CCn1c(CNS(=O)(=O)c2ccc(Cl)cc2)n[nH]c1=S	inactive
Cc1nn(C)c(C)c1Sc1ccccc1N	inactive
C[C@@H]1O[C@@H](OC[C@H]2O[C@@H](Oc3c(-c4cccc(O)c4O)oc4cc(O)cc(O)c4c3=O)[C@H](O)[C@@H](O)[C@@H]2O)[C@H](O)[C@H](O)[C@H]1O	inactive
CN1CCC[C@@H]1CCO[C@](C)(c1ccccc1)c1ccc(Cl)cc1	26.6 µM (active)
COc1cccc(CNC(=O)C2CCC(CNS(=O)(=O)c3cccs3)CC2)c1 (centres undefined)	inactive
Cc1cccc(C(=O)N2CCc3c([nH]c4ccccc34)C2CC(C)C)n1 (centres undefined)	inactive
Cc1ccc(Cl)cc1NC(=O)C1CCN(S(C)(=O)=O)CC1	inactive
O=C(Nc1c[nH]c(=O)[nH]c1=O)OCc1ccccc1	inactive
CC1=C(C(=O)N(C)C)C(c2ccccc2OC(F)F)NC(=O)N1 (centres undefined)	inactive
CN(CCO)C(=O)c1nc[nH]c1C(=O)N(C)Cc1ccccc1	inactive
O=S(=O)(c1ccccc1)N(CC(O)CN1CCCCC1)c1ccccc1 (centres undefined)	inactive
O=C1CN(C(=O)COc2c(Cl)cccc2Cl)c2ccccc2N1	inactive
CCOc1ncccc1C(=O)NNC(=O)c1cccc(S(=O)(=O)Nc2ccccc2OC)c1	inactive
O=C(CN1CCCCC1)NC(=O)Nc1ccccc1F	inactive
CC(C)(C)SCCNC(=O)c1cccc([N+](=O)[O-])c1	inactive
CC1Cc2ccccc2N1CC(=O)Nc1ccc2c(c1)OC(F)(F)O2 (centres undefined)	inactive
Nn1c(SCC(=O)NC(=O)NC2CCCC2)nnc1-c1ccccc1F	inactive

Compound	Potency
COc1ccccc1/C=C/c1nc(C#N)c(NC(C)c2ccccc2)o1 (centres undefined)	16.4 µM (active)
O=C(Nc1ccc([N+](=O)[O-])cc1)C1(c2ccccc2)CCOCC1	inactive
C=CCNc1cnn(-c2ccc(C)cc2)c(=O)c1Cl	inactive
CCc1nn(CC(=O)Nc2cc(C)cc(C)c2)c(=O)c2cc3sccc3n12	5.17 µM (active)
CCOn1c(=O)c(=O)n(O)c2ccccc21	inactive
CSc1sc(C(=O)NNC(=O)c2ccc(Cl)cc2)c2c1C=CCC2	inactive
CCOC(=O)C1CCN(S(=O)(=O)c2ccc3c(c2)N(C(C)=O)CCO3)CC1	inactive
CCN(CC(=O)NC(C)C)C(=O)c1cc(S(=O)(=O)N2CCCCC2)ccc1N1CCCCC1	inactive
Cc1ccc(Sc2cc(C(=O)c3ccccc3C(=O)O)ccc2[N+](=O)[O-])cc1	inactive
CC(O)CN(Cc1ccc(Cl)cc1)CC(C)O (centres undefined)	inactive
O=C(NCCCN1CCN(C2CCCCC2)CC1)Nc1ccccc1C(F)(F)F	inactive
O=C(CN1CCN(S(=O)(=O)c2cccc(Cl)c2)CC1)N1CCCCC1	inactive
CCOC(=O)N1CCN(CC(=O)c2ccc3c(c2)CCN3)CC1	inactive
CCSc1ncc(Cl)c(C(=O)Nc2cc(C)ccc2C)n1	inactive
Brc1cccc(-c2nnc3n2CCC3)c1	inactive
O=Cc1ccc(OCc2cn3ccccc3n2)cc1	inactive
Cc1ccnc(NC(=O)c2ccc(Cl)c([N+](=O)[O-])c2)c1	inactive
O=c1ccc2c(-c3ccccc3S(=O)(=O)O)c3ccc(O)c(O)c3oc-2c1O	11.6 µM (active)
CCn1cc(C(=O)N2CCN(Cc3ccc4c(c3)OCO4)CC2)c2cc(OC)c(OC)cc2c1=O	inactive
Cn1c(NN)nc2sc3c(c2c1=O)CCC3	29.1 µM (active)
COc1ccc(S(=O)(=O)N2CCN(c3ccc(F)cc3)CC2)cc1-c1noc(C)n1	inactive
Cc1cc(C)cc(C(=O)NCCN2CCOCC2)c1	inactive

Compound	Potency
Cc1noc(C)c1C(=O)NC(C)c1ccc2c(c1)OCO2 (centres undefined)	inactive
c1ccc(Nc2nc(-c3ccncc3)cs2)nc1	16.4 µM (active)
CN1CCN(C(=O)c2cnn(-c3ccccc3)c2NC(=O)c2ccc([N+](=O)[O-])cc2)CC1	inactive
N#Cc1c(-c2ccccc2)cc(-c2ccccc2)nc1SCC(=O)O	inactive
CCc1nnc(NS(=O)(=O)c2ccc(N=Cc3c(C)[nH]n(-c4ccc(C)cc4)c3=O)cc2)s1	11.2 µM (active)
COC(=O)[C@H](Cc1ccccc1)NC(=O)Nc1ccc(OC)cc1	inactive
CC(C)(C)NC(=O)NC(=O)COC(=O)Cn1c(C(F)(F)F)nc2ccccc21	inactive
O=C(NCCC1CCCCN1S(=O)(=O)c1ccc(F)cc1)C(=O)NC1CC1 (centres undefined)	inactive
O=C(Nc1cccc(C(=O)O)c1)/C(=C\c1ccccc1)NC(=O)c1ccc(Br)o1	inactive
COc1ccc(-c2cn3nc(N4CCCC(C(=O)NCCCOC(C)C)C4)sc3n2)cc1 (centres undefined)	18.4 µM (active)
Cc1ccc(C)c(C(C)NC(=O)C2CCCO2)c1 (centres undefined)	inactive
COc1ccc(NC(=S)N2CCc3cc(OC)c(OC)cc3C2)cc1	inactive
CCn1c(O)c2ccc(C(=O)N=NC(=O)c3cccnc3)cc2c1O	inactive
Cc1ccc(N(CC(=O)NCC2CCCO2)C(=O)CNS(=O)(=O)c2ccc(Cl)cc2)cc1 (centres undefined)	inactive
Cc1cc(C)c2c3c(sc2n1)C(c1ccccc1)C(C#N)=C(N)O3 (centres undefined)	inactive
CC1CCN(Cc2nc(-c3ccc(Cl)cc3)no2)CC1	inactive
CC(=O)Nc1ccc(NC(=O)CSc2nnc3c4cc(Br)ccc4n(C)c3n2)cc1	inactive
CCOc1ccc(-c2nonc2NC(=O)c2oc3ccc(CC)cc3c2C)cc1	20.6 µM (active)
O=C(CNC(=O)Cc1ccccc1)N=Nc1c(O)[nH]c2ccc(Br)cc12	inactive
COc1ccc(C)cc1S(=O)(=O)Nc1cc2c3c(c1)CCC(=O)N3CCC2	inactive
COc1ccc(/C=C2/CCCc3ccccc3C2=O)cc1	5.8 µM (active)
CCC1(C2CCN(Cc3cccnc3)CC2)NC(=O)N(CC2COc3ccccc3O2)C1=O (centres undefined)	inactive

Compound	Potency
CC(C)(C)NCC(O)COc1cccc2[nH]c(=O)[nH]c12 (centres undefined)	inactive
O=C(COC(=O)c1ccc2c(c1)OCCO2)NCc1ccccc1	inactive
COCCOC(=O)c1[nH]c2c(c1C)C(=O)CC(c1ccc(OC)cc1)C2 (centres undefined)	inactive
Fc1cccc(Cl)c1COc1ccc(-c2nnco2)cc1	inactive
Cc1n[nH]c(=O)c2c(NC(=O)CSc3ccccc3F)oc(C)c12	inactive
c1nc(COc2nsnc2N2CCOCC2)cs1	inactive
Brc1cccc[n+]1Cc1cccc(C[n+]2ccccc2Br)c1	20 µM (active)
C/C(=N/NC(=S)Nc1ccccc1)c1ccc2c(c1)OCO2	0.517 µM (active)
C=CC[C@@H](Cc1ccc(F)cc1)C(=O)OC[C@H]1CCCN1C(=O)[C@H](CC=C)CC(=O)N(CCO)Cc1ccccc1	18.4 µM (active)
COc1ccc(CCNC(=O)C2CCCN2C(=O)Nc2ccccc2)cc1OC (centres undefined)	inactive
Cc1ccn2c(=O)c(C(=O)NCCC3=CCCCC3)c(O)nc2c1	20.6 µM (active)
Cc1nc2ncnn2c(C)c1CCC(=O)N1CCN(C(=O)c2ccco2)CC1	inactive
O=C(Oc1ccc(F)cc1)N1CCOCC1	inactive
O=C(Cn1cnc2c(oc3ccccc32)c1=O)Nc1ccc(OC(F)(F)F)cc1	inactive
O=C(O)CCN(Cc1ccccc1)S(=O)(=O)c1c(Cl)cccc1Cl	inactive
COc1cccc(CN2CCN(Cc3ccc4cccc(F)c4n3)CC2CCO)c1 (centres undefined)	inactive
N#Cc1cccc(CSc2nnc(CCCO)n2-c2ccccc2)c1	inactive
CCCC(=O)NC(=S)Nc1ccc(CN2CCOCC2)cc1	inactive
Cc1ccc(S(=O)(=O)NCc2csc(C)n2)c(C)c1	inactive
O=C1NC2(CCCCCC2)C(=O)N1CCS(=O)(=O)Oc1ccccc1	inactive
CCOC(=O)c1c(C(C#N)C#N)cc(C)nc1C	inactive
